Where a name gives a salt, the structure may show the parent alone.
What was measured:
Settings in all cases: treatment time: 24 h
[1] = test system: HepG2-ACTB-RAB5A; assay: lowest phenotypically active concentration; higher = less potent
Procedure, shortened: (§1)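 Cells from fifteen gene-edited reporter lines (A549, HepG2 and WPMY1) were treated for 24 h at 0.3, 1, 3 or 9 µM and imaged live, four wells per condition. Features were normalised per well to solvent control wells. A condition deviated if ≥3 of 4 wells passed the 95th percentile of control Euclidean distances and was reproducible if its median replicate Pearson correlation beat the 95th percentile of non-replicates; phenotypic activity needed both.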

[2] = test system: HepG2-CANX-COX4; assay: as above
Procedure, shortened: as §1

[3] = test system: HepG2-TP53BP1-CLTA; assay: as above
Procedure, shortened: as §1

[4] = test system: HepG2-TUBA1B-RELA; assay: as above
Procedure, shortened: as §1

[5] = test system: WPMY1-ACTB-RAB5A; assay: as above
Procedure, shortened: as §1

[6] = test system: WPMY1-CANX-COX4; assay: as above
Procedure, shortened: as §1

[7] = test system: WPMY1-GM130-SQSTM1; assay: as above
Procedure, shortened: as §1

[8] = test system: WPMY1-TP53BP1-CLTA; assay: as above
Procedure, shortened: as §1

[9] = test system: WPMY1-TUBA1B-RELA; assay: as above
Procedure, shortened: as §1

[10] = test system: WPMY1-ACTB-RAB5A; assay: phenotypically active (imaging signature differs from DMSO and reproducible) at any of 0.3-9 uM (binary (1 = active, 0 = inactive)); higher = active
Procedure, shortened: as §1

Oc1cccc(-c2nc(N3CCOCC3)c3oc4ncccc4c3n2)c1 [PI 103 hydrochloride]
active: phenotypically active [10] 1
≤ 0.3 µM: lowest phenotypically active concentration [1] | lowest phenotypically active concentration [2] | lowest phenotypically active concentration [3] | lowest phenotypically active concentration [4] | lowest phenotypically active concentration [5] | lowest phenotypically active concentration [6] | lowest phenotypically active concentration [7] | lowest phenotypically active concentration [8] | lowest phenotypically active concentration [9]

CO[C@@H]1[C@H](N(C)C(=O)c2ccccc2)C[C@H]2O[C@]1(C)n1c3ccccc3c3c4c(c5c6ccccc6n2c5c31)C(=O)NC4
active: phenotypically active [10] 1
≤ 0.3 µM: lowest phenotypically active concentration [1] | lowest phenotypically active concentration [2] | lowest phenotypically active concentration [3] | lowest phenotypically active concentration [4] | lowest phenotypically active concentration [5] | lowest phenotypically active concentration [6] | lowest phenotypically active concentration [8] | lowest phenotypically active concentration [9]
1 µM: lowest phenotypically active concentration [7]

CN(C)CCCNc1c2c(=O)n(C)c(=O)nc-2n(C)c2ccccc12
3 µM: lowest phenotypically active concentration [9]
active: phenotypically active [10] 1
9 µM: lowest phenotypically active concentration [1] | lowest phenotypically active concentration [2] | lowest phenotypically active concentration [3] | lowest phenotypically active concentration [4] | lowest phenotypically active concentration [5] | lowest phenotypically active concentration [6] | lowest phenotypically active concentration [7] | lowest phenotypically active concentration [8]

Nc1cccc(-c2cc3c(Oc4cccc(O)c4)ncnc3[nH]2)c1
9 µM: lowest phenotypically active concentration [2] | lowest phenotypically active concentration [6] | lowest phenotypically active concentration [7] | lowest phenotypically active concentration [9]
3 µM: lowest phenotypically active concentration [3] | lowest phenotypically active concentration [4] | lowest phenotypically active concentration [5] | lowest phenotypically active concentration [8]
active: phenotypically active [10] 1
1 µM: lowest phenotypically active concentration [1]

O=C1Nc2ccc(F)cc2C1=C1Nc2ccccc2C1=NO [5'-Fluoroindirubinoxime]
≤ 0.3 µM: lowest phenotypically active concentration [1] | lowest phenotypically active concentration [2] | lowest phenotypically active concentration [6] | lowest phenotypically active concentration [8]
1 µM: lowest phenotypically active concentration [3] | lowest phenotypically active concentration [4] | lowest phenotypically active concentration [5] | lowest phenotypically active concentration [7] | lowest phenotypically active concentration [9]
active: phenotypically active [10] 1

Cc1ccc([N+](=O)[O-])cc1S(=O)(=O)N(C)/N=C/c1cnc2ccc(Br)cn12
≤ 0.3 µM: lowest phenotypically active concentration [1] | lowest phenotypically active concentration [2] | lowest phenotypically active concentration [3] | lowest phenotypically active concentration [4] | lowest phenotypically active concentration [5] | lowest phenotypically active concentration [6] | lowest phenotypically active concentration [7] | lowest phenotypically active concentration [8] | lowest phenotypically active concentration [9]
active: phenotypically active [10] 1

COc1ccccc1-c1c[nH]c2ncc(-c3cncc(C(=O)N(C)C)c3)cc12
3 µM: lowest phenotypically active concentration [9]
active: phenotypically active [10] 1
≤ 0.3 µM: lowest phenotypically active concentration [1] | lowest phenotypically active concentration [2] | lowest phenotypically active concentration [3] | lowest phenotypically active concentration [4] | lowest phenotypically active concentration [5] | lowest phenotypically active concentration [6] | lowest phenotypically active concentration [7] | lowest phenotypically active concentration [8]

CCN(CCO)CCCOc1ccc2c(Nc3cc(CC(=O)Nc4cccc(F)c4)n[nH]3)ncnc2c1 [barasertib-HQPA]
≤ 0.3 µM: lowest phenotypically active concentration [1] | lowest phenotypically active concentration [2] | lowest phenotypically active concentration [3] | lowest phenotypically active concentration [4] | lowest phenotypically active concentration [5] | lowest phenotypically active concentration [6] | lowest phenotypically active concentration [7] | lowest phenotypically active concentration [8] | lowest phenotypically active concentration [9]
active: phenotypically active [10] 1

COc1c(C)cnc(Cn2cc(C#CCC(C)(C)O)c3c(Cl)nc(N)nc32)c1C
≤ 0.3 µM: lowest phenotypically active concentration [1] | lowest phenotypically active concentration [2] | lowest phenotypically active concentration [3] | lowest phenotypically active concentration [4] | lowest phenotypically active concentration [5] | lowest phenotypically active concentration [6] | lowest phenotypically active concentration [7] | lowest phenotypically active concentration [8] | lowest phenotypically active concentration [9]
active: phenotypically active [10] 1

Cc1ccc(C(=O)N(CCCN)[C@@H](c2oc3cc(Cl)ccc3c(=O)c2Cc2ccccc2)C(C)C)cc1
active: phenotypically active [10] 1
3 µM: lowest phenotypically active concentration [6]
≤ 0.3 µM: lowest phenotypically active concentration [1] | lowest phenotypically active concentration [2] | lowest phenotypically active concentration [3] | lowest phenotypically active concentration [4] | lowest phenotypically active concentration [5] | lowest phenotypically active concentration [7] | lowest phenotypically active concentration [8] | lowest phenotypically active concentration [9]

COCc1c(C(C)C)nc(C(C)C)c(/C=C/[C@@H](O)C[C@@H](O)CC(=O)O)c1-c1ccc(F)cc1 [cerivastatin]
≤ 0.3 µM: lowest phenotypically active concentration [1] | lowest phenotypically active concentration [2] | lowest phenotypically active concentration [3] | lowest phenotypically active concentration [4] | lowest phenotypically active concentration [5] | lowest phenotypically active concentration [6] | lowest phenotypically active concentration [7] | lowest phenotypically active concentration [8] | lowest phenotypically active concentration [9]
active: phenotypically active [10] 1

Cc1cc(/N=N/c2ccc(S(=O)(=O)Nc3ccccn3)cc2)c(N)cc1O
active: phenotypically active [10] 1
9 µM: lowest phenotypically active concentration [1] | lowest phenotypically active concentration [3] | lowest phenotypically active concentration [4] | lowest phenotypically active concentration [6] | lowest phenotypically active concentration [8] | lowest phenotypically active concentration [9]
3 µM: lowest phenotypically active concentration [2] | lowest phenotypically active concentration [5] | lowest phenotypically active concentration [7]

Cc1c(CN2CCN(C(=O)[C@H](C)O)CC2)sc2c(N3CCOCC3)nc(-c3cnc(N)nc3)nc12
≤ 0.3 µM: lowest phenotypically active concentration [1] | lowest phenotypically active concentration [2] | lowest phenotypically active concentration [4] | lowest phenotypically active concentration [5] | lowest phenotypically active concentration [6] | lowest phenotypically active concentration [7] | lowest phenotypically active concentration [8] | lowest phenotypically active concentration [9]
1 µM: lowest phenotypically active concentration [3]
active: phenotypically active [10] 1

O=C(NCCCNc1nc(Nc2cccc(NC(=O)N3CCCC3)c2)ncc1I)c1cccs1
active: phenotypically active [10] 1
3 µM: lowest phenotypically active concentration [1] | lowest phenotypically active concentration [5] | lowest phenotypically active concentration [6] | lowest phenotypically active concentration [7] | lowest phenotypically active concentration [8] | lowest phenotypically active concentration [9]
1 µM: lowest phenotypically active concentration [2] | lowest phenotypically active concentration [3]
≤ 0.3 µM: lowest phenotypically active concentration [4]

CC(=O)O[C@H]1C(=O)[C@@]2(C)[C@H]([C@H](OC(=O)c3ccccc3)[C@]3(O)C[C@H](OC(=O)[C@H](O)[C@@H](NC(=O)c4ccccc4)c4ccccc4)C(C)=C1C3(C)C)[C@]1(OC(C)=O)CO[C@@H]1C[C@@H]2O [paclitaxel]
≤ 0.3 µM: lowest phenotypically active concentration [1] | lowest phenotypically active concentration [2] | lowest phenotypically active concentration [3] | lowest phenotypically active concentration [4] | lowest phenotypically active concentration [5] | lowest phenotypically active concentration [7] | lowest phenotypically active concentration [8] | lowest phenotypically active concentration [9]
active: phenotypically active [10] 1
9 µM: lowest phenotypically active concentration [6]

c1ccc2c(c1)Cc1c(Nc3ccc4c(c3)OCCO4)n[nH]c1-2
3 µM: lowest phenotypically active concentration [1] | lowest phenotypically active concentration [2] | lowest phenotypically active concentration [3] | lowest phenotypically active concentration [4] | lowest phenotypically active concentration [5] | lowest phenotypically active concentration [6] | lowest phenotypically active concentration [7] | lowest phenotypically active concentration [8] | lowest phenotypically active concentration [9]
active: phenotypically active [10] 1

NCC(=O)Nc1ccc(-n2nc(C(F)(F)F)cc2-c2ccc3c(ccc4ccccc43)c2)cc1
1 µM: lowest phenotypically active concentration [1] | lowest phenotypically active concentration [2] | lowest phenotypically active concentration [3] | lowest phenotypically active concentration [4] | lowest phenotypically active concentration [6] | lowest phenotypically active concentration [7]
active: phenotypically active [10] 1
≤ 0.3 µM: lowest phenotypically active concentration [5] | lowest phenotypically active concentration [8] | lowest phenotypically active concentration [9]

Cc1cnc(NC(=O)Nc2cc(Br)c(C)cc2OC[C@@H]2CNCCO2)cn1
9 µM: lowest phenotypically active concentration [2]
1 µM: lowest phenotypically active concentration [3] | lowest phenotypically active concentration [4] | lowest phenotypically active concentration [6] | lowest phenotypically active concentration [8] | lowest phenotypically active concentration [9]
≤ 0.3 µM: lowest phenotypically active concentration [5]
3 µM: lowest phenotypically active concentration [1] | lowest phenotypically active concentration [7]
active: phenotypically active [10] 1

Cc1cc(Nc2ncc3c(n2)N(C)C(=O)N(c2cc(NC(=O)c4cccc(C(F)(F)F)c4)ccc2C)C3)n(C)n1 [Pluripotin]
1 µM: lowest phenotypically active concentration [6] | lowest phenotypically active concentration [8] | lowest phenotypically active concentration [9]
≤ 0.3 µM: lowest phenotypically active concentration [1] | lowest phenotypically active concentration [2] | lowest phenotypically active concentration [3] | lowest phenotypically active concentration [4] | lowest phenotypically active concentration [5] | lowest phenotypically active concentration [7]
active: phenotypically active [10] 1

— the supplement of paper PMC7411054
